Results from PubChem BioAssay AID1159580 (chemical genetic matrix, 2015).
Out of some 5,500 compounds screened, about 2,000 (36%) were called active. Not shown: some 18% with an inconclusive outcome. Cut-off read from the data, not from the text of the source: active = normalized growth mostly below about 0.91 (no sharp cut-off); inconclusive = no clear call, values can overlap the other calls; inactive = mostly above about 0.92. This is one part of the list.

Assay: chemical genetic growth profiling, strain panel (AID 1159580);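 note: tested at 20 µM; growth read once vehicle control cultures reached saturation at 30 °C; 1 = growth at the plate median or of vehicle wells; lower values mean less growth of the strain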
Details: growth OD

Measured: normalized growth

NC(N)=NOCC[C@H](N)C(=O)O
inactive: S. cerevisiae deletion strains, locus YJR043C, strain POL32, stronger effect = lower value 1 | S. cerevisiae deletion strains, locus YJR075W, strain HOC1, stronger effect = lower value 0.983 | S. cerevisiae deletion strains, locus YKL009W, strain mrt4, stronger effect = lower value 0.971 | S. cerevisiae deletion strains, locus YKL068W, stronger effect = lower value 0.978 | S. cerevisiae deletion strains, locus YKL085W, strain MDH1 (second series), stronger effect = lower value 0.969 | S. cerevisiae deletion strains, locus YKL085W, strain MDH1, stronger effect = lower value 0.969 | S. cerevisiae deletion strains, locus YKL160W, strain elf1, stronger effect = lower value 1.01 | S. cerevisiae deletion strains, locus YKL190W, strain CNB1, stronger effect = lower value 0.995 | S. cerevisiae deletion strains, locus YKR001C, strain vps1, stronger effect = lower value 1 | S. cerevisiae deletion strains, locus YKR026C, strain gcn3, stronger effect = lower value 1.01 | S. cerevisiae deletion strains, locus YKR091W, strain srl3, stronger effect = lower value 1.01 | S. cerevisiae deletion strains, locus YLL001W, strain dnm1, stronger effect = lower value 1.01 | S. cerevisiae deletion strains, locus YLL026W, stronger effect = lower value 1.01 | S. cerevisiae deletion strains, locus YLL041C, strain sdh2, stronger effect = lower value 1.01 | S. cerevisiae deletion strains, locus YLR027C, strain aat2, stronger effect = lower value 1.01 | S. cerevisiae deletion strains, locus YLR039C, strain RIC1, stronger effect = lower value 0.933 | S. cerevisiae deletion strains, locus YLR058C, strain SHM2, stronger effect = lower value 0.984 | S. cerevisiae deletion strains, locus YLR102C, strain apc9, stronger effect = lower value 0.988 | S. cerevisiae deletion strains, locus YLR221C, strain rsa3, stronger effect = lower value 1.02 | S. cerevisiae deletion strains, locus YLR258W, strain gsy2, stronger effect = lower value 1.01 | S. cerevisiae deletion strains, locus YLR262C, strain YPT6 (second series), stronger effect = lower value 1.02 | S. cerevisiae deletion strains, locus YLR262C, strain YPT6, stronger effect = lower value 0.954 | S. cerevisiae deletion strains, locus YLR268W, strain sec22, stronger effect = lower value 1.03 | S. cerevisiae deletion strains, locus YLR320W, strain mms22, stronger effect = lower value 1.02 | S. cerevisiae deletion strains, locus YLR330W, strain CHS5, stronger effect = lower value 0.977 | S. cerevisiae deletion strains, locus YLR342W, strain FKS1 (second series), stronger effect = lower value 1.01 | S. cerevisiae deletion strains, locus YLR342W, strain FKS1, stronger effect = lower value 0.992 | S. cerevisiae deletion strains, locus YLR357W, strain rsc2, stronger effect = lower value 1.03 | S. cerevisiae deletion strains, locus YLR370C, strain arc18, stronger effect = lower value 1.02 | S. cerevisiae deletion strains, locus YLR371W, strain rom2, stronger effect = lower value 0.964 | S. cerevisiae deletion strains, locus YLR384C, strain iki3, stronger effect = lower value 1.01 | S. cerevisiae deletion strains, locus YLR418C, strain cdc73, stronger effect = lower value 1.02 | S. cerevisiae deletion strains, locus YML016C, strain PPZ1, stronger effect = lower value 0.992 | S. cerevisiae deletion strains, locus YML032C, strain rad52, stronger effect = lower value 0.976 | S. cerevisiae deletion strains, locus YML120C, strain ndi1, stronger effect = lower value 1.02 | S. cerevisiae deletion strains, locus YML124C, strain tub3, stronger effect = lower value 0.996 | S. cerevisiae deletion strains, locus YMR058W, strain fet3, stronger effect = lower value 1 | S. cerevisiae deletion strains, locus YMR078C, strain ctf18, stronger effect = lower value 0.998 | S. cerevisiae deletion strains, locus YMR125W, strain sto1, stronger effect = lower value 1 | S. cerevisiae deletion strains, locus YMR129W, stronger effect = lower value 1.02 | S. cerevisiae deletion strains, locus YMR205C, strain PFK2, stronger effect = lower value 1.01 | S. cerevisiae deletion strains, locus YMR223W, strain ubp8, stronger effect = lower value 0.976 | S. cerevisiae deletion strains, locus YMR231W, strain pep5, stronger effect = lower value 1.02 | S. cerevisiae deletion strains, locus YMR263W, strain SAP30, stronger effect = lower value 1.01 | S. cerevisiae deletion strains, locus YMR307W, strain GAS1, stronger effect = lower value 1.06 | S. cerevisiae deletion strains, locus YNL067W, strain RPL9B, stronger effect = lower value 1.02 | S. cerevisiae deletion strains, locus YNL071W, strain lat1, stronger effect = lower value 1.01 | S. cerevisiae deletion strains, locus YNL128W, strain TEP1, stronger effect = lower value 0.992 | S. cerevisiae deletion strains, locus YNL153C, strain GIM3, stronger effect = lower value 1.03 | S. cerevisiae deletion strains, locus YNL209W, strain ssb2, stronger effect = lower value 1 | S. cerevisiae deletion strains, locus YNL233W, strain BNI4, stronger effect = lower value 1.03 | S. cerevisiae deletion strains, locus YNL248C, strain rpa49, stronger effect = lower value 1.02 | S. cerevisiae deletion strains, locus YNL250W, strain rad50, stronger effect = lower value 0.961 | S. cerevisiae deletion strains, locus YNL271C, strain bni1, stronger effect = lower value 0.973 | S. cerevisiae deletion strains, locus YNL298W, strain CLA4, stronger effect = lower value 0.989 | S. cerevisiae deletion strains, locus YNL307C, strain MCK1, stronger effect = lower value 1 | S. cerevisiae deletion strains, locus YNL322C, strain KRE1 (second series), stronger effect = lower value 1.01 | S. cerevisiae deletion strains, locus YNL322C, strain KRE1, stronger effect = lower value 0.984 | S. cerevisiae deletion strains, locus YNR049C, strain mso1, stronger effect = lower value 1.01 | S. cerevisiae deletion strains, locus YNR052C, strain pop2, stronger effect = lower value 0.974 | S. cerevisiae deletion strains, locus YOL006C, strain TOP1, stronger effect = lower value 1.07 | S. cerevisiae deletion strains, locus YOL012C, strain htz1 1.13 | S. cerevisiae deletion strains, locus YOL147C, strain pex11, stronger effect = lower value 0.986 | S. cerevisiae deletion strains, locus YOR001W, strain rrp6, stronger effect = lower value 1.03 | S. cerevisiae deletion strains, locus YOR061W, strain CKA2, stronger effect = lower value 0.991 | S. cerevisiae deletion strains, locus YOR069W, strain VPS5, stronger effect = lower value 0.994 | S. cerevisiae deletion strains, locus YOR070C, strain gyp1, stronger effect = lower value 1.02 | S. cerevisiae deletion strains, locus YOR080W, strain dia2, stronger effect = lower value 1.02 | S. cerevisiae deletion strains, locus YOR083W, strain WHI5, stronger effect = lower value 1 | S. cerevisiae deletion strains, locus YOR106W, strain vam3, stronger effect = lower value 1.01 | S. cerevisiae deletion strains, locus YOR136W, strain idh2, stronger effect = lower value 0.988 | S. cerevisiae deletion strains, locus YOR144C, strain elg1, stronger effect = lower value 0.989 | S. cerevisiae deletion strains, locus YOR184W, strain ser1, stronger effect = lower value 0.971 | S. cerevisiae deletion strains, locus YOR265W, strain rbl2, stronger effect = lower value 1.01 | S. cerevisiae deletion strains, locus YOR270C, strain vph1, stronger effect = lower value 1.04 | S. cerevisiae deletion strains, locus YOR290C, strain snf2, stronger effect = lower value 1.02 | S. cerevisiae deletion strains, locus YOR316C, strain cot1, stronger effect = lower value 0.992 | S. cerevisiae deletion strains, locus YPL051W, strain arl3, stronger effect = lower value 1.01 | S. cerevisiae deletion strains, locus YPL055C, strain LGE1, stronger effect = lower value 1.02 | S. cerevisiae deletion strains, locus YPL078C, strain atp4, stronger effect = lower value 1.02 | S. cerevisiae deletion strains, locus YPL106C, strain sse1, stronger effect = lower value 1.03 | S. cerevisiae deletion strains, locus YPL240C, strain hsp82, stronger effect = lower value 1 | S. cerevisiae deletion strains, locus YPL241C, strain CIN2, stronger effect = lower value 0.993 | S. cerevisiae deletion strains, locus YPR119W, strain clb2, stronger effect = lower value 0.996 | S. cerevisiae deletion strains, locus YPR141C, strain kar3, stronger effect = lower value 0.988 | S. cerevisiae deletion strains, locus YPR163C, strain tif3, stronger effect = lower value 0.983 | S. cerevisiae deletion strains, locus YPR167C, strain met16, stronger effect = lower value 0.985 | S. cerevisiae deletion strains, strain wtn01, stronger effect = lower value 0.999 | S. cerevisiae strains, strain wild type, stronger effect = lower value 0.992
